# Measured values as given in PubChem BioAssay (NCATS).
# A number with no mark means an inactive call. Inconclusive results are not listed. Entries that show only a call come without a potency. Activity calls are given as the source filed them. Unless noted, the call rests on the fitted dose curve; in most records, active means well fitted curve in the direction sought with a large enough effect; inconclusive means small, poorly fitted or top-dose-only effect, or another doubt; inactive means no such curve, though single readings can be large; an effect the other way counts as inactive or inconclusive.
# Key:
# [1] = target: Cytochrome P450 2C9 (Homo sapiens) (UniProt P11712); assay: qHTS Assay for Inhibitors and Substrates of Cytochrome P450 2C9 (AID 883); further: nearly all actives have a fitted effect of over 60% in size; further: potency means the concentration at half of the fitted maximal effect
# Cytochrome P450 2C9 (Homo sapiens), sequence (P11712 whole entry, looked up): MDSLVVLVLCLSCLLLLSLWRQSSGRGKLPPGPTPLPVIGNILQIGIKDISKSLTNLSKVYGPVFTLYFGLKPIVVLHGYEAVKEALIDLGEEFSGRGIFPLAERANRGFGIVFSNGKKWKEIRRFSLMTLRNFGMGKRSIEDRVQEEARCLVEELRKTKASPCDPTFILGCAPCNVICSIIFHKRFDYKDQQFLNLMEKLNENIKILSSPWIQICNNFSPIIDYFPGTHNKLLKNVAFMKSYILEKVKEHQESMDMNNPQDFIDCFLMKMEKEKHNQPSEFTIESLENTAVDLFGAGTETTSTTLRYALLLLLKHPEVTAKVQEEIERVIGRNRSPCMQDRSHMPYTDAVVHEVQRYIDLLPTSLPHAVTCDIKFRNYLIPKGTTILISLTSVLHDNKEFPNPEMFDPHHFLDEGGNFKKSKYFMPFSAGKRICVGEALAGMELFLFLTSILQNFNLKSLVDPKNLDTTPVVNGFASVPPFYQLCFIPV
# Outline: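 Human CYP2C9 (10nM) with Luciferin-H at 100uM (its KM) in 25mM KPO4; compound preincubated 10 min at 37C, then NADPH regeneration for 60 min at 37C. Luciferin read by luminescence after detection reagent; normalized to 57uM sulphaphenazole as full inhibition.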
# [2] = qHTS Assay for Identification of Small Molecule Agonists for Hypoxia Response Element Signaling Pathway (AID 914; active means well fitted activation curve with a large enough effect in the signal ratio, with a control signal flat, not every such curve was filed as active; the % refers to the signal ratio; further: potency means the concentration at half of the fitted maximal effect); details: ME-180 (cervical carcinoma) HRE-bla reporter, beta-lactamase ratio, CoCl2, 17 h; activation: hits give high values
# Outline: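 A beta-lactamase reporter under hypoxia response element control in ME-180 cells served as the system. Compound titrations plus EC50 CoCl2 ran 17 h at 37 degrees Celsius; AC50 values were fitted from %Activity.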
# [3] = Confirmation and Secondary Assay for Modulators of Hemoglobin Beta Chain Splicing at IVS2 705 locus (AID 930);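 further: HeLa cells stably expressing the EGFP-705 splicing reporter; GFP fluorescence per well restored by corrected splicing of the IVS2-705 intron in EGFP; series mostly up to about 46 µM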
# Outline: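 Fluorescence gain (488 nm laser, 500-520 nm PMT) reflects restored correct splicing of a mutant IVS2-705 intron inside EGFP in stably transfected HeLa cells after 2-day compound treatment.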
# [4] = target: Cytochrome P450 2C19 (Homo sapiens) (UniProt P33261); assay: qHTS Assay for Inhibitors and Substrates of Cytochrome P450 2C19 (AID 899); further: nearly all actives have a fitted effect of over 60% in size; further: potency means the concentration at half of the fitted maximal effect
# Cytochrome P450 2C19 (Homo sapiens), sequence (P33261 whole entry, looked up): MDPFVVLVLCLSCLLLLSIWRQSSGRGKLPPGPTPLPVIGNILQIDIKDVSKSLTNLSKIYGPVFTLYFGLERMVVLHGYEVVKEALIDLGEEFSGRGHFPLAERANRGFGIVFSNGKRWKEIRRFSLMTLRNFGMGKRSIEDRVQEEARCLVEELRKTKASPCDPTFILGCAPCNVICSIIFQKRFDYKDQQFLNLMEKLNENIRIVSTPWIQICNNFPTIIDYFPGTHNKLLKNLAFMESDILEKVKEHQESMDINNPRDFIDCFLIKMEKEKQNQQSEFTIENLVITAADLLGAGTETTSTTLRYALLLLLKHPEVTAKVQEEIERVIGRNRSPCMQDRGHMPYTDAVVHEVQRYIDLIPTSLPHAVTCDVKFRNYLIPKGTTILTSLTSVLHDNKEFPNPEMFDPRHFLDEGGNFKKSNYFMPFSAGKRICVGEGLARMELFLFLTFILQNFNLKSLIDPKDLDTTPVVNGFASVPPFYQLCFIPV
# Outline: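 5 nM human CYP2C19 with 10uM Luciferin-H EGE (at KM) in 50mM KPO4, compound preincubated 10 min at 37C, then NADPH regeneration for 60 min at 37C. Luciferin read by luminescence after detection reagent; normalized to 57uM ketoconazole as full inhibition.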
# [5] = target: Cytochrome P450 2D6 (Homo sapiens) (UniProt P10635); assay: qHTS Assay for Inhibitors and Substrates of Cytochrome P450 2D6 (AID 891); further: potency means the concentration at half of the fitted maximal effect; nearly all actives have a fitted effect of over 60% in size
# Cytochrome P450 2D6 (Homo sapiens), sequence (P10635 whole entry, looked up): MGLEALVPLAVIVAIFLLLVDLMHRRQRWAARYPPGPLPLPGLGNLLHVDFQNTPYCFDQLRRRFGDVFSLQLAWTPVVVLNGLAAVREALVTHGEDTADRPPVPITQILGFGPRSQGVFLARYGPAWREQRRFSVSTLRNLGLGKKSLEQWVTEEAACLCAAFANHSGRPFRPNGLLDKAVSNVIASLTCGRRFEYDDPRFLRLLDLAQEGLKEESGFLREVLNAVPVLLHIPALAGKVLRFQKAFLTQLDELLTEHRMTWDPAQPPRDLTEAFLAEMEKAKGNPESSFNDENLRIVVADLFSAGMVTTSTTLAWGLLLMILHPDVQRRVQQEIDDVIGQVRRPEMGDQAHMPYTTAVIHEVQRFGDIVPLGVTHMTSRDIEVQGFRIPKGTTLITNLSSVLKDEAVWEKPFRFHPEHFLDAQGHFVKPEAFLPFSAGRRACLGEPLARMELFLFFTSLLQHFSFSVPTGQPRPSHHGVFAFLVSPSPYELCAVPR
# Outline: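 Luminescent read-out of luciferin formed by 5 nM human CYP2D6 demethylating 30 uM Luciferin-ME EGE (Km level) over 60 min at room temperature after NADPH regeneration addition. Data normalized to full inhibition by 1.43 uM quinidine.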
# [6] = Primary qHTS for small molecule stabilizers of the endoplasmic reticulum resident proteome: Secreted ER Calcium Modulated Protein (SERCaMP) assay (AID 1508630); further: potency means the concentration at half of the fitted maximal effect
# Outline: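 The SH-SY5Y reporter protocol was run at 3 concentrations up to 38.3 uM (primary) or 11 concentrations (follow-up): 16 h compound, 100 nM thapsigargin for 4 h, then extracellular luciferase luminescence.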
# [7] = target: Rap guanine nucleotide exchange factor 3 (Homo sapiens) (UniProt O95398); assay: Confirmatory qHTS for antagonist of cAMP-regulated guanine nucleotide exchange factor 3 (EPAC1) (AID 1645880); further: nearly all actives have a fitted effect of over 55% in size
# Rap guanine nucleotide exchange factor 3 (Homo sapiens), sequence (O95398 whole entry, looked up): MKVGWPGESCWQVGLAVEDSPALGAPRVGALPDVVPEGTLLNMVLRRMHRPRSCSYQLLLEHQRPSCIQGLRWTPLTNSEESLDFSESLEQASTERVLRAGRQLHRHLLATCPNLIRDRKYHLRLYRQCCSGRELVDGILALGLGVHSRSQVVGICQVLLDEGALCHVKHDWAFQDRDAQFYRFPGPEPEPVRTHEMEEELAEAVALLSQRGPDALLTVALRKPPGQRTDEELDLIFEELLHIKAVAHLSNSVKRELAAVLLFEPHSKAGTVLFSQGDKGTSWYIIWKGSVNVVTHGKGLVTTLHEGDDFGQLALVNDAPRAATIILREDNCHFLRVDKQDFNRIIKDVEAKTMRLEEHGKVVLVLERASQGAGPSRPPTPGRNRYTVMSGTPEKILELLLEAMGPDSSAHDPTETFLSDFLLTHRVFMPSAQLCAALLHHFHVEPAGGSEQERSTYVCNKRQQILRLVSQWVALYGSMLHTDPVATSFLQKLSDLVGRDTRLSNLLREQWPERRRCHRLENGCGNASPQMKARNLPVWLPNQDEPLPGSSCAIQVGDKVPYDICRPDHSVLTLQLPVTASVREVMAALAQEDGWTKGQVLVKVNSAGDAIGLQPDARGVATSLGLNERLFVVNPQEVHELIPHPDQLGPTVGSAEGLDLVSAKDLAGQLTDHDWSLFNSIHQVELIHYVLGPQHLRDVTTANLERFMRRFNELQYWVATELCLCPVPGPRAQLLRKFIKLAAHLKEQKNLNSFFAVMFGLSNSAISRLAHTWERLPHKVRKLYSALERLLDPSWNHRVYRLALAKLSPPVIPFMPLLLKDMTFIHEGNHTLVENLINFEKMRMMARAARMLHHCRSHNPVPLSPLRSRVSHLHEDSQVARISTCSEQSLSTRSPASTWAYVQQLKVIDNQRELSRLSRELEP
# Outline: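 Released BODIPY-GDP fluoresces less than Rap1-bound BODIPY-GDP; the signal is followed at 480/540 nm at 5-min intervals over 30 min, after 5 min at room temperature. Reactions contain 100 nM EPAC1, 250 nM RAP1B-BODIPY-GDP and 50 uM GDP; results are normalized to ATA and DMSO.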
# [8] = target: Rap guanine nucleotide exchange factor 3 (Homo sapiens) (UniProt O95398); assay: Confirmatory qHTS for agonist of cAMP-regulated guanine nucleotide exchange factor 3 (EPAC1) (AID 1645881);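 further: EPAC1 catalysed release of BODIPY-GDP from Rap1B seen as fluorescence loss; nearly all actives have a fitted effect of over 75% in size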
# [9] = target: Rap guanine nucleotide exchange factor 4 (Homo sapiens) (UniProt Q8WZA2); assay: Confirmatory qHTS for agonist of cAMP-regulated guanine nucleotide exchange factor 4 (EPAC2) (AID 1645884);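 further: nucleotide exchange releases bodipy-GDP from Rap1 and this lowers its fluorescence; nearly all actives have a fitted effect of over 65% in size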
# Rap guanine nucleotide exchange factor 4 (Homo sapiens), sequence (Q8WZA2 whole entry, looked up): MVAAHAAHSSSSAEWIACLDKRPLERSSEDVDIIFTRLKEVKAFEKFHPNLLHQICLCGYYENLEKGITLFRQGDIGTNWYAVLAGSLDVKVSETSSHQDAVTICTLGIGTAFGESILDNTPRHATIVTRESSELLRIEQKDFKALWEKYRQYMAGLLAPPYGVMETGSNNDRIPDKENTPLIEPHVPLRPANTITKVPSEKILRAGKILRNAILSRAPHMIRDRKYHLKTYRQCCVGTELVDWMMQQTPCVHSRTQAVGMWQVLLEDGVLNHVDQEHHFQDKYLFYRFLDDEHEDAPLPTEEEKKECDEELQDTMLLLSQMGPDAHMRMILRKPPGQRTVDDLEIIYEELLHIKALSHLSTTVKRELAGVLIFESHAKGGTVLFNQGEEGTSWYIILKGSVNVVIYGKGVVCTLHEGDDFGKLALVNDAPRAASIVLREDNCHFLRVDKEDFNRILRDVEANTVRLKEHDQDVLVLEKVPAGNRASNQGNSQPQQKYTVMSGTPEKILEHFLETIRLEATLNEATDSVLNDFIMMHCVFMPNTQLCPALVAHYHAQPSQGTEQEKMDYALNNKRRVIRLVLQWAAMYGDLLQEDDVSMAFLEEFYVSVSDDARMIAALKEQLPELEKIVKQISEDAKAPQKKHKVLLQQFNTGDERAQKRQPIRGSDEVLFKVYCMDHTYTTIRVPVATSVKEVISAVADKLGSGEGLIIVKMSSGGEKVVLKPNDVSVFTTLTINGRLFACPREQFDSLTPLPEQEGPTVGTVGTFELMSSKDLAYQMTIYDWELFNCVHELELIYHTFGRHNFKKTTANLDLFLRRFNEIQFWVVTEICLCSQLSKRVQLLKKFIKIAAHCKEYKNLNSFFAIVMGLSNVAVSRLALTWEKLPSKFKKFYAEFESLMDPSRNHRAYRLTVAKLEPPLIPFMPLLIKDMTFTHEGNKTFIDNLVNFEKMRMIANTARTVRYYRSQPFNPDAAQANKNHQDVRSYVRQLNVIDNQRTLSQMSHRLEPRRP
compound,measurement,setting,value
FC(F)(F)c1ccccc1-c1nccc(N2CCNCC2)n1,"activity change, negative = inhibition",[1],37.4% [at 2.29 µM]
COCCn1c(=O)c(-c2ccccc2)nc2cnc(N3CCNCC3)nc21,Potency,[2],3.16 µM (active)
COc1ccccc1-c1ccc2ncnc(N3CCN(C)CC3)c2c1,outcome,[3],inactive
FC(F)(F)c1ccccc1-c1nc(NC2CCNCC2)c2ccccc2n1,Potency,[4],inactive
COc1ccc(CNc2ncnc3ccc(-c4ccccc4CN(C)C)cc23)c(OC)c1,"activity change, negative = inhibition",[1],2.97% [at 2.29 µM]
same,Potency,[5],1.26 µM (active)
same,outcome,[3],inactive
COc1ccc(Oc2ncc3nc(CCc4ccccc4)c(=O)n(C[C@H]4CCCO4)c3n2)cc1,Potency,[6],35.5 µM (active)
N#CCCn1c(=O)c(CCc2ccccc2)nc2cnc(Oc3cccc(Cl)c3)nc21,Potency,[1],3.16 µM (active)
same,Potency,[4],6.31 µM (active)
c1ccc2c(N3CCNCC3)nc(-c3ccc4c(c3)OCO4)nc2c1,Potency,[5],3.16 µM (active)
same,outcome,[3],inactive
CN1CCN(c2nc(-c3cccc(C#N)c3)nc3ccccc23)CC1,outcome,[3],inactive
N#Cc1cccc(-c2nc(N3CCNCC3)c3ccccc3n2)c1,outcome,[3],inactive
Cc1noc(C)c1-c1nc(N2CCNCC2)c2ccccc2n1,outcome,[3],inactive
CC1=C2C(=CO[C@H](C)[C@H]2C)C(=O)C(C(=O)O)=C1O,Potency,[6],inactive
Cc1ccc(P(=O)(CSC(=N)N)c2ccc(C)cc2)cc1,Potency,[7],inactive
same,outcome,[8],inactive
same,activation,[9],-5.01% [at 17.1 µM]
CC(=O)O[C@@H]1CC2C(C)(C)C(=O)C=C[C@]2(C)C2CC[C@]3(C)C(=CC[C@H]3C3CO[C@@H](C(C)(C)O)[C@H](O)C3)[C@@]21C (some centres not stated),Potency,[6],inactive
OCC1=CC[N+]2(Cc3ccccc3)CCC(O)[C@@H]12 (some centres not stated),Potency,[6],inactive
O=c1c(-c2ccccc2)nc2cnc(N3CCNCC3)nc2n1-c1ccccc1,Potency,[2],3.16 µM (active)
FC(F)(F)c1ccccc1-c1nc(N2CCNCC2)c2ccccc2n1,outcome,[3],inactive
C/C=C(\C)C(=O)O[C@H]1CC(C)=C2C(=O)C=C(C)C2[C@@H]2OC(=O)[C@@](C)(OC(=O)C=C(C)C)C21 (some centres not stated),Potency,[6],inactive
COc1ccc(-c2nc3cnc(N4CCNCC4)nc3n(CCc3ccccc3)c2=O)cc1,Potency,[1],3.98 µM (active)
COc1ccc(-n2c(=O)c(-c3ccccc3)nc3cnc(N4CCNCC4)nc32)cc1,Potency,[2],3.16 µM (active)
CN(C)c1ncc2ncc(=O)n(CCc3ccccc3)c2n1,Potency,[1],6.31 µM (active)
same,Potency,[4],2 µM (active)
CN1CCN(c2ncc3nc(-c4ccccc4)c(=O)n(-c4ccccc4)c3n2)CC1,Potency,[2],3.16 µM (active)
CN1CCN(c2ncncc2-c2ccccc2C(F)(F)F)CC1,activation,[2],5.49%
CC1=CC[C@@]2(CO)COC(c3ccccc3O)C1C2 (some centres not stated),Potency,[6],inactive
Cc1cccc(CNc2cc(-c3ccccc3CN(C)C)ncn2)c1,outcome,[3],inactive
CN1CCN(c2ncnc3ccc(-c4ccccc4C#N)cc23)CC1,outcome,[3],inactive
Cc1nc(-c2coc3c(O)c(O)ccc3c2=O)cs1,Potency,[6],inactive
CC1CCC2=C1C[C@H](C(C)(C)O)CC[C@@H]2C (some centres not stated),Potency,[6],inactive
Cc1ccccc1-c1nc(NC2CCNCC2)c2ccccc2n1,activation,[2],12.4%
same,outcome,[3],inactive
COc1ccc2c(c1OC)C(=O)N1c3ccccc3C(=O)OC21 (configuration not stated),Potency,[6],inactive
Cc1noc(C)c1C(=O)N1CCC2(CCN(Cc3ccc(C#N)cc3)CC2)CC1,Potency,[6],inactive
same,Potency,[7],inactive
same,outcome,[8],inactive
same,outcome,[9],inactive
